For test [1], the target named is human Vitamin D Receptor (VDR), VDR (gene 7421) (UniProt P11473). The test can be described thus: ATG_VDR_TRANS: Attagene TRANS-FACTORIAL HepG2 Assay for human Vitamin D Receptor (VDR) (AID 2283022; active means hit-call score of the fitted dose curve at least 0.9, where 1 is the maximum). In outline: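 Multiplexed TRANS reporter in HepG2; 24 h treatment; reporter mRNA by RT-PCR plus capillary electrophoresis; upregulation scored relative to DMSO.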
Read-out in test [2]: Monokine induced gamma interferon (MIG), CXCL9 (gene 4283)
Briefly: BSK_3C_MIG: BioMAP Diversity Plus: 3C Assay for Monokine induced gamma interferon (MIG) Biomarker Activity (AID 2283021). The following applies: primary human endothelial cells (HUVEC); actives raise or lower the signal. Put shortly:
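ELISA-measured MIG in dosed HUVEC 3C cultures at 24 h, analysed by bidirectional fitting with DMSO defining baseline activity.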

The nature of test [3]: BSK_3C_SRB: Viability Assessment in the BioMAP Diversity Plus: 3C Assay (AID 2283023).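 Further: cells read 24 h after compound dosing; fitted both ways against DMSO so a hit may be signal rise or drop.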 The following applies: primary human endothelial cells (HUVEC). Put shortly:
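Overt cytotoxicity is gauged in parallel confluent HUVEC cultures by SRB total-protein staining at the time of biomarker measurement, 24 h after dosing. Gain or loss of signal is fitted versus DMSO.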

Read-out in test [4]: Matrix Metallopeptidase 1 (MMP1), MMP1 (gene 4312)
The test can be described thus: BSK_BE3C_MMP1: BioMAP Diversity Plus: BE3C Assay for Matrix Metallopeptidase 1 (MMP1) Biomarker Activity (AID 2283024). The following applies: primary human bronchial epithelial cells; actives raise or lower the signal. Put shortly:
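In this multiplexed primary-cell system, human bronchial epithelium received chemicals for 24 h before an ELISA for MMP1. Values reflect bidirectional fits normalised to the DMSO baseline.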

Test [5] can be described thus: BSK_3C_Vis: BioMAP Diversity Plus: 3C Assay for Morphology Visualization (AID 2283025).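 Further: fitted both ways so gain or loss versus DMSO counts.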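 On AC50: light microscopy image of cell morphology used as background control; cells imaged 24 h after dosing.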 The conditions noted are these: primary human endothelial cells (HUVEC). In outline:
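Light-microscopy morphology readout, 24 h exposure, human primary umbilical vein endothelium; analysed relative to DMSO with bidirectional fitting.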

Read-out in test [6]: Pselectin, SELP (gene 6403)
Briefly: BSK_4H_Pselectin: BioMAP Diversity Plus: 4H Assay for Pselectin Biomarker Activity (AID 2283026). The conditions noted are these: primary human endothelial cells (HUVEC); actives raise or lower the signal. Put shortly:
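Bidirectional fits against DMSO gave the endpoint. Cells: primary human umbilical vein endothelium, chemical-treated for 24 h before ELISA detection of P-selectin.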

The nature of test [7]: BSK_4H_SRB: Viability Assessment in the BioMAP Diversity Plus: 4H Assay (AID 2283027).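 Further: cells exposed to compound for 24 h before staining.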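 On AC50: curves fitted both ways versus DMSO so AC50 may be loss or gain.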 The following applies: primary human endothelial cells (HUVEC). Put shortly: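 Cytotoxicity readout: sulforhodamine B (0.1%) staining of total protein after 10% TCA fixation, measured at 560 nm in human umbilical vein endothelium at 24 h. DMSO set the baseline; fitting was bidirectional.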

Read-out in test [8]: Thrombomodulin, THBD (gene 7056)
The test can be described thus: BSK_3C_Thrombomodulin: BioMAP Diversity Plus: 3C Assay for Thrombomodulin Biomarker Activity (AID 2283029). The conditions noted are these: primary human endothelial cells (HUVEC); actives raise or lower the signal. Put shortly: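 In a multiplexed primary-cell system, human umbilical vein endothelium received chemical and was assayed 24 h later for thrombomodulin by ELISA. Parallel cultures were SRB-stained (0.1% SRB after 10% TCA fixation, read at 560 nm) to flag cytotoxicity.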

Read-out in test [9]: Urokinase-type plasminogen activator receptor (uPAR), PLAUR (gene 5329)
Briefly: BSK_4H_uPAR: BioMAP Diversity Plus: 4H Assay for Urokinase-type plasminogen activator receptor (uPAR) Biomarker Activity (AID 2283030). The following applies: primary human endothelial cells (HUVEC); actives raise or lower the signal. In outline: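 Endpoint derived via bidirectional curve fitting against DMSO baseline; readout was ELISA detection of uPAR on umbilical vein endothelial cells at 24 h post-treatment, with SRB-stained parallel cultures assessing cytotoxicity.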

“And” between values parts separate entries of the source, which are not always exact repeats. Equal entries are not always repeated. Results filed as inconclusive are left out. More than one record can exist for a structure, and the calls need not agree. The source made the active and inactive calls. How the source made its calls, unless noted: active means hit-call score of the fitted dose curve at least 0.9, where 1 is the maximum; inactive means score below 0.9.

human Vitamin D Receptor (VDR), VDR (gene 7421), sequence (P11473 whole entry, looked up): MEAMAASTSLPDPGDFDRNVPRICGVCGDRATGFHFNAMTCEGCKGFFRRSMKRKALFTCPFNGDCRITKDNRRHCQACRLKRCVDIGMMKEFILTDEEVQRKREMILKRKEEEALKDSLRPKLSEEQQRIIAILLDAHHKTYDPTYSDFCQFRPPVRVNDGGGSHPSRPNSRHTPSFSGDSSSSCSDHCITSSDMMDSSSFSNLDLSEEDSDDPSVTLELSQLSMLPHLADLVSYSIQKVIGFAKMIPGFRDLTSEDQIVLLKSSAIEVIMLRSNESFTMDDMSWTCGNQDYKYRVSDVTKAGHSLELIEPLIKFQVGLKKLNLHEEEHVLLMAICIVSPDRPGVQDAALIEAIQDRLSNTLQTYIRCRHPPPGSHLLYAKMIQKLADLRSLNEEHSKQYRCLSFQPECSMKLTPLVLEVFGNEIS

Regarding `N#Cc1ccc(CC(=O)c2cccc(C(F)(F)F)c2)cc1`, the call in test [1] was inactive.
Same read-out and setting: for `CCCCCC(=O)CC` the value was “inactive”; for `COC(CC(C)CCCC(C)(C)O)OC` (centres undefined), “inactive”; for `CCCCCCCCCCCCCC(=O)OCC(O)CO` (centres undefined), “inactive”.
As for `NC1CCCCC1N` (centres undefined), the molecule was called inactive in test [1].
The same measure, in the same setting: the entry for `C[Si](C)(C)O[Si](C)(C)C` is “inactive”; for `CCCCCCCC/C=C\CCCCCCCC(=O)OCC` it is “inactive”.
For the molecule `O=C(O)COCC(=O)O`, the call in [1] was inactive.
Same read-out and setting: for `CC1(C)COCN1` the value was “inactive”.
On the same count and under the same terms, the entry for `Nc1ccc(N)c2c1C(=O)c1ccccc1C2=O` is “inactive”; for `CCCCCCCCCCCC(=O)OC[C@@H](O)[C@H]1OC[C@H](O)[C@H]1O` it is “inactive”.
The same measure, in the same setting: for `C=COCCOCCOC=C` the value was “inactive”.
Take `C=C(C)CNCC`: the result in [1] was inactive.
The same measure, in the same setting: for `COC(=O)c1ccc(OC)cc1` the value was “inactive”; for `CCC1(C)NC(=O)NC1=O` (centres undefined), “inactive”.
For the molecule `CC(=O)c1c(C)c([N+](=O)[O-])c(C(C)(C)C)c([N+](=O)[O-])c1C`, the outcome in test [2], in [3], in test [4], in [5], in test [6] and in test [7] was inactive. The outcome in [8] and in [9] was inactive.
As for `C1CCOC1`, the molecule was called inactive in [1].
With `CCCCCCC(CO)CCCC` (centres undefined), the result in test [2], in test [3], in [4], in test [6], in test [7] and in test [8] was inactive. For the same molecule, in [9], the outcome was inactive.
As for `CC(CN=Cc1ccccc1O)N=Cc1ccccc1O` (centres undefined), the outcome in [2], in test [3], in test [4], in test [6], in [7] and in test [8] was inactive. For the same molecule, in test [9], the result was inactive.
As for `C=CCN(CC=C)CC=C`, the call in [1] was inactive.
Still for that read-out and setting: the entry for `CC(C)(C)OC(=O)c1ccc(O)cc1` is “inactive”; for `C=CC(C)C#N` (centres undefined) it is “inactive”; for `CCCCOCC` it is “inactive”.
`O=CN1CCOCC1`: the result in test [2], in [3], in [4], in test [6], in test [7] and in test [8] was inactive. For the same molecule, the result in [9] was inactive.
On to `CCC(C)S` (centres undefined), for which the molecule was called inactive in test [1].
For `CC(=O)O[C@@H]1CC2CCC1(C)C2(C)C` (some centres undefined), in [1], the outcome was inactive.
As to `O=C1NC2NC(=O)NC2N1` (centres undefined), the result in test [1] was inactive.
On the same count and under the same terms, the entry for `CN1CCOCC1` is “inactive”.
As usually defined, the AC50 is the concentration giving half of the maximal activity seen. As for `CCOC(=O)C(C#N)=C(c1ccccc1)c1ccccc1`, the result in test [2], in test [6], in test [7], in test [8] and in test [9] was inactive. Also, the half-maximal activity concentration (AC50) is 25.6 µM (active) and 20 µM (active) in test [3]; 25.2 µM (active) and 31.1 µM (active) in test [4]; 8.14 µM (active) in test [8].
With `Cc1ccc(S(=O)(=O)Oc2ccc(N=Nc3ccc(-c4ccc(N=Nc5c(O)ccc6cc(S(=O)(=O)O)cc(S(=O)(=O)O)c56)c(C)c4)cc3C)cc2)cc1`, the molecule was classed as inactive in test [1].
`c1ccc(CCc2ccccc2)cc1`: the AC50 in [3] was 30.5 µM (active); in test [4] it was 20 µM (active); in [5], 8.8 µM (active); in test [6] it was 35.7 µM (active); in test [7], 31 µM (active); in test [8], 20 µM (active). Moreover, the half-maximal activity concentration (AC50) in [9] is 32.2 µM (active).

The record behind these values is PubChem BioAssay (EPA / NIEHS).
